Data taken from PubChem BioAssay (NCI).
This is part of a sample that, as a whole, favours compounds with a hit. Of some 79,000 tested, about 15% had one in any assay. Rule as the data show it: active = growth inhibition above about 70%; inactive = the rest.

Columns and labels:
[1] = NCI Yeast Anticancer Drug Screen. Data for the rad50 strain (AID 155);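 also: 0% = growth of vehicle-only cultures of the same strain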; conditions: S. cerevisiae rad50 strain growth inhibition; at 50.0 µM; hits give high values
Method in brief: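 Yeast carrying a defined DNA repair defect were exposed to test compounds, and growth was compared with vehicle-treated controls to give percent inhibition.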

[2] = NCI Yeast Anticancer Drug Screen. Data for the mec2-1 strain (AID 157); conditions: S. cerevisiae mec2-1 strain, at 50.0 µM, hits give high values
Method in brief: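 Strain: mec2-1 (DNA repair/cell cycle alteration). Compound exposure, then growth measured; inhibition expressed relative to vehicle.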

[3] = NCI Yeast Anticancer Drug Screen. Data for the sgs1 mgt1 strain (AID 161);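 also: 0% = growth of cultures given vehicle only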; conditions: S. cerevisiae sgs1 mgt1 strain, at 50.0 µM, hits give high values
Method in brief: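 Mutant yeast exposed to compound; growth scored against vehicle-only wells.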

[4] = NCI Yeast Anticancer Drug Screen. Data for the cln2 rad14 strain (AID 165);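 also: 0% = growth equal to vehicle treated cultures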; conditions: S. cerevisiae cln2 rad14 strain, at 50.0 µM, hits give high values
Method in brief: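 Compounds are applied to the cln2 rad14 yeast strain, and growth is then compared with that of vehicle-treated cultures to give inhibition.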

[5] = NCI Yeast Anticancer Drug Screen. Data for the bub3 strain (AID 167); conditions: S. cerevisiae bub3 mutant strain, at 50.0 µM, hits give high values
Method in brief: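 Compounds were applied to a genetically altered yeast strain carrying a cell-cycle control defect. Growth inhibition was scored against vehicle-treated controls.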

[6] = NCI Yeast Anticancer Drug Screen. Data for the mlh1 rad18 strain (AID 175); conditions: S. cerevisiae mlh1 rad18 strain growth inhibition; at 50.0 µM; hits give high values
Method in brief: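 Read-out is yeast growth inhibition, calculated against vehicle-only controls. The compound was applied to a strain engineered with DNA damage repair alterations.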

Measured: growth inhibition

CCCNc1nc2c(s1)c1c(O)c3c(O)c(C)c4c(c32)C(=O)C(C)(O/C=C\C(OC)C(C)C(OC(C)=O)C(C)C(O)C(C)C(O)C(C)/C=C/C=C(/C)C(=O)N1)O4 (stereo not given)
inactive: [1] 8.75% | [2] 9.7% | [3] 3.2% | [4] 10.2% | [5] 14.2% | [6] 17.3%

O=C1OC(Cc2ccccc2)=N/C1=C/c1ccccc1
inactive: [1] 9.05% | [2] 0.8% | [3] 1.15% | [4] -9% | [5] 2.7% | [6] 4.55%

COc1ccccc1-n1c(O)c(N=Nc2ccccc2)c(=O)n(-c2ccc(C)cc2)c1=S
inactive: [1] 38.3% | [2] -8.95% | [3] 66.8% | [4] -10.8% | [5] -2.2% | [6] 12.8%

FC(F)(F)c1cc(Nc2nc(-c3ccccc3)nc3c2C(=NCc2ccco2)OC3=NCc2ccco2)ccc1Cl
inactive: [1] 5% | [2] 14.6% | [3] 2.9% | [4] -6.35% | [5] -4.7% | [6] 9.75%

NC(=O)Cc1ccncc1
inactive: [1] 5.95% | [2] -2.85% | [3] -3.95% | [4] -9.9% | [5] -2.7% | [6] 1.55%

Clc1cccc2[nH]c(-c3ccncc3)nc12
inactive: [1] -18.1% | [2] -15.1% | [3] -15.4% | [4] -10.8% | [5] 2.95% | [6] -5.75%

c1ccc(SC2(Sc3ccccc3)CCCC2)cc1
inactive: [1] -9.15% | [2] -22.1% | [3] -12.2% | [4] -0.5% | [5] -24.6% | [6] -17.4%

Cc1nc(N)[nH]c(=O)c1-n1nnc2ccccc2c1=O
inactive: [1] 0.15% | [2] 17.1% | [3] 14.1% | [4] -2.1% | [5] 0.9% | [6] -4.1%

CC(=O)CC(=O)NCc1cccc(C)n1
inactive: [1] 38.1% | [2] 24.6% | [3] 28.6% | [4] -8.15% | [5] 20.9% | [6] 24.1%

S=C(Nc1ccccc1)N1N=C2c3ccccc3CC[C@H]2[C@@H]1c1ccccc1
inactive: [1] -24.3% | [2] -37.9% | [3] -37.5% | [4] -1% | [5] -28.2% | [6] -58.5%

O=[N+]([O-])c1cccc(C(O)(C(F)(F)F)C(F)(F)F)c1
inactive: [1] -19.1% | [2] 6.2% | [3] 1.7% | [4] 24.1% | [5] 42.7% | [6] 14%

O=C(O)c1cc(-c2ccccc2)ccc1O
inactive: [1] 27.8% | [2] -70.3% | [3] 12.6% | [4] 25.2% | [5] -2.6% | [6] 46.6%

COC1c2ccccc2C(C)(C)c2nc3ccccc3cc21 (stereo not given)
inactive: [1] -1.05% | [2] -10% | [3] -4.6% | [4] -38% | [5] 1.6% | [6] -3.1%

S=c1c2ccccc2sn1-c1ccccc1
inactive: [1] 26.2% | [2] 21.6% | [3] 14.9% | [4] -0.85% | [5] -12.9% | [6] 51.5%

O=C(NI1OC(=O)c2ccccc21)c1ccc(Cl)cc1
inactive: [1] -9% | [2] 6.05% | [3] -38% | [4] -17.5% | [5] -33.6% | [6] -5.6%

CS/C(c1ccccc1)=[N+](\[O-])Cc1ccccc1
inactive: [1] 17.6% | [2] 9% | [3] -7.1% | [4] 8.5% | [5] -0.75% | [6] 3.15%

O=C(O)c1ccc2ccccc2c1C(=O)c1ccc(F)cc1
inactive: [1] 10.1% | [2] -1.6% | [3] 17.9% | [4] 18.3% | [5] 20.3% | [6] 3.1%

Nc1c[nH]c(=S)s1
inactive: [1] 36.9% | [2] 18.8% | [3] 54.7% | [4] 0.9% | [5] 39.6% | [6] 51.2%

Cc1cccc(OS(=O)(=O)c2ccccc2)c1
inactive: [1] 34.6% | [2] 16.2% | [3] 36% | [4] 8.1% | [5] -6.65% | [6] 24.8%

Cc1cnc2c(C)ccc([N+](=O)[O-])c2c1NCCCN(C)C
inactive: [1] 34.2% | [2] 13.8% | [3] 12.7% | [4] 2.45% | [5] 16.9% | [6] 52%
